Laboratory results reported in PubChem BioAssay (NCI).
About 83,000 compounds went through this panel and 20% of them were active in at least one assay; those are over-represented in the sample as a whole.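 Activity criterion: percent growth below 10, measured after cells in 96-well plates were exposed to a single compound concentration for 48 hours.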 Activity calls are given as the source filed them.

Tests used:
Experiment in all cases: NCI-60 one-dose screen, 48 h (100 = growth as untreated, 0 = no growth, -100 = all killed)
Details in all cases: 10 µM unless noted
NCI-H23 lung = tested on: NCI-H23 lung
NCI-H226 lung = tested on: NCI-H226 lung
NCI-H322M lung = tested on: NCI-H322M lung
HOP-62 NSCLC = tested on: HOP-62 NSCLC
NCI-H460 lung = tested on: NCI-H460 lung
HOP-92 NSCLC = tested on: HOP-92 NSCLC
NCI-H522 lung = tested on: NCI-H522 lung
A549/ATCC NSCLC = tested on: A549/ATCC NSCLC
786-0 renal = tested on: 786-0 renal
COLO 205 colon = tested on: COLO 205 colon
DU-145 prostate = tested on: DU-145 prostate
K-562 leukemia = tested on: K-562 leukemia
MALME-3M melanoma = tested on: MALME-3M melanoma
MDA-MB-231 breast = tested on: MDA-MB-231 breast
RXF 393 renal = tested on: RXF 393 renal
SF-268 CNS = tested on: SF-268 CNS
SF-295 CNS = tested on: SF-295 CNS
SF-539 CNS = tested on: SF-539 CNS
UACC-257 melanoma = tested on: UACC-257 melanoma
M14 melanoma = tested on: M14 melanoma

Measured: growth

CNCc1ccccc1CN(CC(=O)Nc1ccc2c(c1)CC1(C2)C(=O)Nc2ncccc21)C(=O)C(C)(C)C (stereo not given)
inactive: NCI-H23 lung 103% | NCI-H226 lung 95% | NCI-H322M lung 100% | HOP-62 NSCLC 102% | NCI-H460 lung 106% | HOP-92 NSCLC 104% | NCI-H522 lung 93.5% | A549/ATCC NSCLC 103% | 786-0 renal 107% | COLO 205 colon 102% | DU-145 prostate 112% | K-562 leukemia 107% | MALME-3M melanoma 99.5% | MDA-MB-231 breast 108% | RXF 393 renal 126% | SF-268 CNS 101% | SF-295 CNS 106% | SF-539 CNS 100% | UACC-257 melanoma 102% | M14 melanoma 98.7%

Cc1[nH]nc2ccc3nc(-c4ccc5[nH]ncc5c4)c4c(c3c12)CCCC4
active: HOP-92 NSCLC 2.41% | NCI-H522 lung 0.13% | COLO 205 colon 8.58% | MALME-3M melanoma 7.88% | RXF 393 renal 9.13%
inactive: NCI-H23 lung 31.1% | NCI-H226 lung 16.2% | NCI-H322M lung 36.9% | HOP-62 NSCLC 18.5% | NCI-H460 lung 19.3% | A549/ATCC NSCLC 12.6% | 786-0 renal 34.4% | DU-145 prostate 33.9% | K-562 leukemia 14.3% | MDA-MB-231 breast 42.6% | SF-268 CNS 33.8% | SF-295 CNS 31.1% | SF-539 CNS 18.7% | UACC-257 melanoma 50.6% | M14 melanoma 18.9%

Cc1ccc(S(=O)(=O)NC(CCC(=O)Nc2ccc(Cl)cc2)C(=O)Nc2ccc(Cl)cc2)cc1 (stereo not given)
inactive: NCI-H23 lung 38.8% | NCI-H226 lung 57.9% | NCI-H322M lung 40% | HOP-62 NSCLC 14.5% | A549/ATCC NSCLC 27.6% | 786-0 renal 16.9% | COLO 205 colon 52.7% | DU-145 prostate 45.8% | MALME-3M melanoma 14.2% | RXF 393 renal 22.9% | SF-268 CNS 38.8% | SF-295 CNS 10.5% | UACC-257 melanoma 45.6% | M14 melanoma 32.2%
active: NCI-H460 lung 7.89% | HOP-92 NSCLC -20.4% | NCI-H522 lung -29.7% | K-562 leukemia 2.8% | MDA-MB-231 breast -5.94% | SF-539 CNS -20.5%

CC(=O)OC1Oc2cc(C)c(C)cc2-c2oc(=O)c(-c3ccc(F)cc3)cc21 (stereo not given)
inactive: NCI-H23 lung 65.2% | NCI-H226 lung 102% | NCI-H322M lung 113% | HOP-62 NSCLC 77.8% | NCI-H460 lung 38% | HOP-92 NSCLC 80% | NCI-H522 lung 14.7% | A549/ATCC NSCLC 52.5% | 786-0 renal 56.3% | COLO 205 colon 79.2% | DU-145 prostate 75.8% | MALME-3M melanoma 65.3% | MDA-MB-231 breast 77.7% | SF-268 CNS 55.5% | SF-295 CNS 80.5% | SF-539 CNS 72.7% | UACC-257 melanoma 96% | M14 melanoma 38.5%
active: K-562 leukemia 6.83% | RXF 393 renal -1.93%

CN1CCN(Cc2ccc(NC(=O)c3ccc(C#N)c(C#Cc4cnc(N)c5ncccc45)c3)cc2C(F)(F)F)CC1
active: 786-0 renal -80.3% | K-562 leukemia -5.03% | MALME-3M melanoma -52% | MDA-MB-231 breast -2.17% | UACC-257 melanoma -20.1% | M14 melanoma 3.5%
inactive: NCI-H23 lung 96.8% | NCI-H226 lung 59.4% | NCI-H322M lung 96.7% | HOP-62 NSCLC 87.2% | NCI-H460 lung 21.7% | HOP-92 NSCLC 81.9% | NCI-H522 lung 98.4% | A549/ATCC NSCLC 90.6% | COLO 205 colon 77.7% | DU-145 prostate 28.8% | RXF 393 renal 41.9% | SF-268 CNS 94.1% | SF-295 CNS 103% | SF-539 CNS 54.5%

COC(=O)CNS(=O)(=O)c1ccc2c(c1)Cc1cc(S(=O)(=O)NCC(=O)OC)ccc1-2
inactive: NCI-H23 lung 107% | NCI-H226 lung 89.9% | NCI-H322M lung 106% | HOP-62 NSCLC 97.8% | NCI-H460 lung 105% | HOP-92 NSCLC 99.6% | NCI-H522 lung 95.7% | A549/ATCC NSCLC 99.7% | 786-0 renal 105% | COLO 205 colon 107% | DU-145 prostate 113% | K-562 leukemia 100% | MALME-3M melanoma 100% | MDA-MB-231 breast 105% | RXF 393 renal 108% | SF-268 CNS 102% | SF-295 CNS 100% | SF-539 CNS 97.2% | UACC-257 melanoma 97.6% | M14 melanoma 103%

O=C(Cn1nncc1CN1C(=O)CSC1=O)Nc1ccc(F)cc1
inactive: NCI-H23 lung 97.3% | NCI-H226 lung 95.7% | NCI-H322M lung 102% | HOP-62 NSCLC 97.2% | NCI-H460 lung 103% | HOP-92 NSCLC 104% | NCI-H522 lung 93.5% | A549/ATCC NSCLC 102% | 786-0 renal 102% | COLO 205 colon 107% | DU-145 prostate 105% | K-562 leukemia 104% | MALME-3M melanoma 97.5% | MDA-MB-231 breast 109% | RXF 393 renal 108% | SF-268 CNS 94.7% | SF-295 CNS 103% | SF-539 CNS 97.8% | UACC-257 melanoma 107% | M14 melanoma 102%

COc1c(C(=O)/C=C/c2ccc(C)o2)c(O)cc2occc12
inactive: NCI-H23 lung 79.5% | NCI-H226 lung 75.3% | NCI-H322M lung 97.2% | HOP-62 NSCLC 59.2% | NCI-H460 lung 70.1% | HOP-92 NSCLC 68% | NCI-H522 lung 41.8% | A549/ATCC NSCLC 58.8% | 786-0 renal 99.1% | COLO 205 colon 104% | DU-145 prostate 87.1% | K-562 leukemia 22.5% | MALME-3M melanoma 76.7% | MDA-MB-231 breast 89% | RXF 393 renal 62% | SF-268 CNS 80.1% | SF-295 CNS 82.4% | SF-539 CNS 80.6% | UACC-257 melanoma 86.1% | M14 melanoma 55.5%
